# Screens: PubChem BioAssay, National Center for Advancing Translational Sciences (NCATS)
# NS1 inh – qHTS Assay for Inhibitors of Influenza NS1 Protein Function. Potency, µM (highest dose often 46.1 µM), inactives show at the highest dose activity, positive = more growth. hit rate 0.4% among 270,000. AID 2326, 2010; calls by dose curve; also: actives are rising curves; nearly all actives have a fitted effect of over 50% in size
#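 Read-out: OD600 growth recovery of NS1-expressing budding yeast. Cells grown overnight at 30C in -URA glucose medium, washed, resuspended and diluted 1:100 in 2% galactose assay medium, pH 6.0. Same strain lacking NS1 served as positive control.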
# RE007 growth inh – qHTS Assay for Inhibitors of the HIV-1 protein Vpr; hit rate 0.21% among 360,000; Potency, µM (series often up to 92.2 µM), for inactives: at the highest dose activity change, negative = less growth, most hits filed as inhibitors; AID 651644, 2012; S. pombe RE007 Vpr strain, BacTiter-Glo ATP luminescence, 24 h; active = well fitted falling curve with a large enough effect; inconclusive = small, poorly fitted or top-dose-only effect; inactive = no such curve, though single readings can be large or run the other way; also: % is scaled to controls: 0 for no effect and ±100 for the full control effect; nearly all actives have a fitted effect of over 50% in size
#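 Fission yeast RE007 carrying one integrated HIV-1 vpr copy, seeded at OD 0.01 in PMG+AL medium with 23 nL pinned compound. Grown 24 h at 30 degrees; viability read by BacTiter-Glo luminescence after 5 min.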
# LmPK inhibitor – qHTS Assay for Inhibitors of Leishmania Mexicana Pyruvate Kinase (LmPK). Q27686. purified LmPK, Kinase-Glo ATP luminescence, 1 h. Potency, µM (series often up to 57.5 µM), inactives show top-dose activity change, negative = inhibition, most hits filed as inhibitors. hit rate 0.37% among 290,000; also: % is scaled to controls: 0 for no effect and ±100 for the full control effect
# Target sequence (Q27686 whole entry, looked up): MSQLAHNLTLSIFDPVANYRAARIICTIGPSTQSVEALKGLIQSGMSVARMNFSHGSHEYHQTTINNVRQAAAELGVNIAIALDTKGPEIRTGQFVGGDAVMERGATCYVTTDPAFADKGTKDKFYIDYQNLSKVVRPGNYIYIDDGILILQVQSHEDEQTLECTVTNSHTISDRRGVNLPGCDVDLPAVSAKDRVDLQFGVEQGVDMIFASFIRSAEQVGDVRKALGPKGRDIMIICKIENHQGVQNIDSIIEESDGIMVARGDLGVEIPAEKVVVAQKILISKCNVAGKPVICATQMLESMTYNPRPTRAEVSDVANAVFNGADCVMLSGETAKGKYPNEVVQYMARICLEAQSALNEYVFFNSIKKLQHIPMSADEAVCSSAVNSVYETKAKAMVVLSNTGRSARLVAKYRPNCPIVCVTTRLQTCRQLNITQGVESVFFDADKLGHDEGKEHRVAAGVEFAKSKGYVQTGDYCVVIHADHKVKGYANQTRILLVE
#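 Purified LmPK (0.1 nM) with 0.5 mM PEP and 0.1 mM ADP in imidazole buffer pH 7.2 with MgCl2/KCl, 1 h at room temperature. ATP formed was read by luciferase luminescence and normalized to no-enzyme and uninhibited controls.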
# Tb PYK inh – qHTS of Trypanosoma Brucei Inhibitors | pyruvate kinase (Trypanosoma brucei), Q57TT1 | TbPYK enzyme, Kinase-Glo Plus ATP luminescence, 45 min | Potency, µM (top dose mostly 76.8 µM), for inactives: at the top dose activity, negative = inhibition, actives largely listed as inhibitors | hit rate 0.12% among 410,000 | AID 624173, 2012; also: % is scaled to controls: 0 for no effect and ±100 for the full control effect; nearly all actives have a fitted effect of over 50% in size
#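 Activity of T. brucei pyruvate kinase was followed by Kinase-Glo Plus luminescence after the enzyme reacted 45 min at room temperature with 130 uM ADP (final) and substrate. Test compounds were added before ADP at multiple concentrations.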
# SARS PLP yeast – qHTS of Yeast-based Assay for SARS-CoV PLP; S. cerevisiae expressing SARS-CoV PLpro, growth rescue; hit rate 0.19% among 330,000; Potency, µM (top dose mostly 32.9 µM), without a hit: at the highest dose activity, positive = growth rescue, usual class: activators; calls by dose curve; also: 0% is about no effect; nearly all actives have a fitted effect of over 55% in size
# Sm TGR inh – qHTS Assay for the Inhibitors of Schistosoma Mansoni Peroxiredoxins. Schistosoma mansoni thioredoxin glutathione reductase (TGR), Q962Y6. purified TGR, DTNB reduction, TNB absorbance 405 nm. Potency, µM (doses to about 114 µM), for the others: at the top dose activity change, negative = inhibition, most hits filed as inhibitors. hit rate 3% among 360,000. AID 485364, 2010; also: % is scaled to controls: 0 for no effect and ±100 for the full control effect; nearly all actives have a fitted effect of over 60% in size
#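 TGR 20 nM + NADPH 100 uM (dispensed conc.), cpd preinc 15 min RT; start with NADPH (500 uM addition) then DTNB (15 mM addition). Kinetic TNB absorbance, 405 nm filter. Four-parameter Hill fit across titration.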
# * = called active by the depositor; ? = inconclusive; nt = no result shown; [ ] = remark or other dose. Only some compounds are listed: those with a hit (about 3.3% of all), similar ones and a draw of the others. Unless noted, calls follow the shape of the dose curve; as a rule, active = well fitted curve in the direction sought with a large enough effect; inconclusive = small, poorly fitted or top-dose-only effect, or another doubt; inactive = no such curve, though single readings can be large; an effect the other way counts as inactive or inconclusive. Potency is read from the fitted curve at half-maximal effect.
SMILES,NS1 inh,RE007 growth inh,LmPK inhibitor,Tb PYK inh,SARS PLP yeast,Sm TGR inh
O=c1c(-c2ccccc2)c1-c1ccccc1,nt,nt,2%,-6%,-24%,3.5µM*
Cc1ccc(NCC(=O)c2ccc(C)cc2)cc1,-17%,-27%,-1%,6%,17%,0%
COc1ccc(-c2nnc(SCC(=O)c3ccc(NC(C)=O)cc3)o2)cc1OC,nt,nt,nt,3%,nt,2%
COc1ccccc1CN(C)C(C)C(=O)Nc1cccc(C(C)=O)c1 (configuration not stated),nt,12%,5%,0%,-1%,-5%
Clc1ccc(C2Nc3cccc4cccc(c34)N2)cc1,12%,-22%,-8%,-18%,0%,16µM*
Cc1ccc(S(=O)(=O)CCC(=O)N(CCN2CCOCC2)c2nc3ccccc3s2)cc1,nt,-11%,nt,-12%,1%,35µM*
CCOC(=O)c1c(-c2ccc(C)o2)csc1NC(=O)CSc1nnc(C)s1,-61%,1%,1%,-3%,-6%,?
O=C(/C=C/c1cccnc1)c1ccccc1O,-83%,nt,-13%,-3%,-1%,20µM*
Cc1cc(F)ccc1N1CCC(N2CCN(CCC(C)C)C(CCO)C2)CC1 (configuration not stated),-3%,-15%,0%,-1%,-2%,2%
COc1cc2c(cc1OC)C(C)N(C(=O)c1cc3n(n1)C(C(F)(F)F)CC(c1ccco1)N3)CC2 (configuration not stated),-14%,-14%,-1%,3%,24%,25µM*
Cc1cccc(OCc2cc(=O)n3c(-c4ccccc4)csc3n2)c1C,nt,nt,nt,4%,nt,1%
O=[N+]([O-])c1ccc(O)c(C=Nc2ccc3c(c2)OCCO3)c1,-14%,-46%,2%,-15%,-49%,-19%
O=C(CS(=O)(=O)c1ccccc1)c1ccc2c(c1)OCCO2,6%,17%,13µM*,6%,?,?
COc1cccc(NC(=O)C2CC2)c1,nt,-3%,nt,-4%,-5%,-1%
S=C(NCc1ccco1)Nc1ccc(Cl)cn1,14%,3%,7%,-12%,-4%,3.2µM*
Cc1ccc(CNC(=O)C(=O)NCC(c2cccs2)S(=O)(=O)c2ccccc2)cc1 (configuration not stated),nt,nt,nt,0%[15.4 µM],nt,2%
Cc1cccc(C(=O)Nc2cccc(C(=O)OCc3cc(=O)n4nc(C5CC5)sc4n3)c2)c1,nt,nt,nt,4%,nt,5%
NC(=O)c1c(NC(=O)c2noc3c2CCCC3)sc2c1CCCC2,nt,nt,nt,10%,nt,0%
COc1cccc(NC(=O)CN(C)C(=O)c2cc(-c3ccc(C)o3)nc3ccccc23)c1,nt,-6%,nt,4%,-2%,14µM*
Cc1ccc(NC(=S)Nc2cccc3cnccc23)cc1,-3%,-13%,-10%,-18%,-3%,45µM*
Cc1ccc(NC(=S)Nc2cccc(-c3n[nH]c(=S)o3)c2)cc1,9%,11%,-2%,-9%,-1%,13µM*
Cc1ccc(NC(=O)/C=C/c2ccco2)nc1,-4%,37%,-10%,0%,-8%,-17%
Oc1cc(CN2COc3ccccc32)c(O)cc1CNC1CCCCC1,3%,nt,nt,nt,nt,nt
CCOc1ccc(N(CC(=O)NCc2ccco2)S(C)(=O)=O)cc1,-1%,8%,-3%,5%,1%,50µM*
C=CCc1cc(/C=C2/NC(=O)NC2=O)cc(OCC)c1O,nt,-23%,-4%,-14%,1%,50µM*
C[C@@H]1CC=C[C@H]2[C@H]1C(=O)N(Cc1ccccc1)[C@H]2c1ccoc1,-8%,-25%,2%,1%,-2%,20µM*
